According to the supplement of paper PMC11417369:
Whole data set: some 25,000 sequences, median “ln(normalized median fluorescence intensity)” near 9.3, cut for the highest 2% near 10. What follows is part of a selection rich in the highest values, with near analogues and random picks from the rest.

System: PF3D7_0420300 AP2 domain 1 (GST-tagged)
Assay: gcPBM binding intensity (ln(normalized median fluorescence intensity)); higher = stronger DNA binding
How it was run: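 Binding intensity is defined as the maximum Masliner-normalised natural-log median intensity across replicate spots for either probe orientation. It was measured on an Agilent 4 × 180k array of primer-extended double-stranded 36-bp intergenic genomic probes and negative controls, to which GST-tagged P. falciparum DNA-binding domains made in E. coli were applied for 1 h in 1× PBS with 1% milk, 0.2 mg/ml BSA, 0.5% salmon testes DNA and 0.03% Triton X-100. Detection was by Alexa488 anti-GST antibody and scanning at 488 nm.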

For “TCTCATAGGAAACACACACACACACCCACATATATA [CACACA_site1738]”, which “gcPBM binding intensity (ln)” value is on record?
The value was 10.2.

CATATAAAAAATATGGTGCAGTTTTTTTTTTTTTTT was tested. Which “gcPBM binding intensity (ln)” value did it give?
Its value is 9.1.

Which “gcPBM binding intensity (ln)” value does the source give for “AATATGTGAATATAATCACACACAATACGGAAACAC [CACACA_site8875]” here?
The value was 10.1.

Which “gcPBM binding intensity (ln)” value does the source give for “ACAACATATGTTATCACACACATATAAATATAAATA [CACACA_site7038]” here?
Its value is 9.54.

For “TATAAAATTTTTAAAAGTACATATTTTACATAATAC [XGTACX_site2193]”, which “gcPBM binding intensity (ln)” value is on record?
Its value is 9.1.

How did the “gcPBM binding intensity (ln)” value turn out when “AAATAAAATAAAATAAAATAAAATTCTTTGATACCT [TGCATGCA_negctrl_site604]” was run?
Its value is 9.16.

“CCATAAAAAGGATACACACACACACCCACATATATA [CACACA_site903]” was tested. Which “gcPBM binding intensity (ln)” value did it give?
Its value is 10.2.

Which “gcPBM binding intensity (ln)” value does the source give for “TAATATAACAAAAAAATAAAATAAAATAAAAAATAA [CACACA_negctrl_site109]” here?
Its value is 9.35.

“ATAAAAATAACATATAAACACACATATATATATATA [CACACA_site9267]” was tested. Which “gcPBM binding intensity (ln)” value did it give?
Its value is 9.35.

“TTAAAATGTTGTAACGTGCACATTTTGTGGAAATCA [GTGCAC_site9559]” was tested. Which “gcPBM binding intensity (ln)” value did it give?
Its value is 9.07.

“CAATCAAATGGACACACACACACCTAAACATAAAAG [CACACA_site5524]” was tested. Which “gcPBM binding intensity (ln)” value did it give?
Its value is 10.2.

With “AATATAAATGTGATTACACACAACAGATTTAAATGG [CACACA_site4802]” as the sequence, how does the “gcPBM binding intensity (ln)” value read?
The value was 9.53.

With “AAAAAAAAAAAACACACACACACACTAGTACATACA [CACACA_site4551]” as the sequence, how does the “gcPBM binding intensity (ln)” value read?
The value was 10.2.

With “AAATACTGATTTGGTTGTACATGTGCACTATATAAC [XGTACX_site3795]” as the sequence, how does the “gcPBM binding intensity (ln)” value read?
Its value is 9.35.

With “TTAACAAATAGACACACACACACACGCAAAAAAAAA [CACACA_site6387]” as the sequence, how does the “gcPBM binding intensity (ln)” value read?
Its value is 10.2.

Which “gcPBM binding intensity (ln)” value does the source give for “ATAATTAACAAATACACACACACACGCCCACAAAAA [CACACA_site6389]” here?
Its value is 10.2.

Which “gcPBM binding intensity (ln)” value does the source give for “TATATTTATTATAACACACACATATAAATATTATAG [CACACA_site6726]” here?
Its value is 9.67.

“GCCATTGTACCATCCACACACATATAAATATGTATA [CACACA_site7303]” was tested. Which “gcPBM binding intensity (ln)” value did it give?
Its value is 9.85.

“TATATATTATAAAAGAGTACAGAAAGAAAAAAAAAT [XGTACX_site8305]” was tested. Which “gcPBM binding intensity (ln)” value did it give?
Its value is 9.54.

With “GGACATTTTTATAAGGTGCACGGTTTTGATATTACT [GTGCAC_site9892]” as the sequence, how does the “gcPBM binding intensity (ln)” value read?
The value was 9.46.

Which “gcPBM binding intensity (ln)” value does the source give for “AATACATACATACATACATGCATATATATATATATA [TGCATGCA_site462]” here?
The value was 9.42.

“AAAATACAGAAACACACACACACACCCATATATATA [CACACA_site3559]” was tested. Which “gcPBM binding intensity (ln)” value did it give?
The value was 10.3.

With “ACCGTGGGAAGACACACACACACACCCACATATATA [CACACA_site333]” as the sequence, how does the “gcPBM binding intensity (ln)” value read?
The value was 10.2.

“TACAAACACCCATATACACACAAAAAAAAAATAAAA [CACACA_site5421]” was tested. Which “gcPBM binding intensity (ln)” value did it give?
The value was 9.55.

How did the “gcPBM binding intensity (ln)” value turn out when “TACAGATACGGACACACACACACACCCAGACAAAAA [CACACA_site4432]” was run?
Its value is 10.

How did the “gcPBM binding intensity (ln)” value turn out when “TTGTAAGAAAAACACACACACACATATATATATATA [CACACA_site795]” was run?
Its value is 9.95.

With “AACAGACATACATACACACATACATACAGACATACA [CACACA_site1942]” as the sequence, how does the “gcPBM binding intensity (ln)” value read?
The value was 9.9.

Which “gcPBM binding intensity (ln)” value does the source give for “AAAAAAAACACGCGCACACACACACCCACAGACACA [CACACA_site5253]” here?
Its value is 9.92.

For “AAATAATTTGTTGACACACACACACCCATACATATA [CACACA_site2285]”, which “gcPBM binding intensity (ln)” value is on record?
The value was 10.2.

With “TTGTTAATAAAAATATTGGAAAGTTTATAAAATTTT [CACACA_negctrl_site1487]” as the sequence, how does the “gcPBM binding intensity (ln)” value read?
The value was 8.9.

Which “gcPBM binding intensity (ln)” value does the source give for “AGTATACTCGGACACACACACACATATATATATATA [CACACA_site5031]” here?
Its value is 10.2.

How did the “gcPBM binding intensity (ln)” value turn out when “AGCTCTTGTCATTTTGCACACACACCGGTATAGGTT [CACACA_site5654]” was run?
The value was 10.1.

How did the “gcPBM binding intensity (ln)” value turn out when “CACATACACATACACATACACACGCATAGAAACATA [CACACA_site2136]” was run?
The value was 9.79.

“TATTTACACAAAATAAAATATATTATATATATATAT [TGCATGCA_negctrl_site381]” was tested. Which “gcPBM binding intensity (ln)” value did it give?
Its value is 8.93.

How did the “gcPBM binding intensity (ln)” value turn out when “TAATAGTTATAAAATACACACCAGGCATGATAAATG [CACACA_site4335]” was run?
Its value is 9.5.

Which “gcPBM binding intensity (ln)” value does the source give for “TTTAAAAGATAAAACACACATACTAATAAAAAACAA [CACACA_site2556]” here?
Its value is 9.71.

For “AAAAAATATATATTAACACACACACTAATAAAAAAA [CACACA_site8366]”, which “gcPBM binding intensity (ln)” value is on record?
Its value is 10.

“CATACCTATAGACACACACACACACGCACGCACAAA [CACACA_site6374]” was tested. Which “gcPBM binding intensity (ln)” value did it give?
The value was 10.2.

How did the “gcPBM binding intensity (ln)” value turn out when “TATAAATATTTATACACACACATATATTTATATATC [CACACA_site6366]” was run?
The value was 9.82.

How did the “gcPBM binding intensity (ln)” value turn out when “TACAGATACAGATACACACACACACCGAAATAAATA [CACACA_site4865]” was run?
Its value is 10.3.

“TGATAATAAGCATACACACACACACCCAAAAAAAAA [CACACA_site721]” was tested. Which “gcPBM binding intensity (ln)” value did it give?
Its value is 10.2.

“CACAAACAAAAACACACACACACACCCACAAAAATG [CACACA_site2429]” was tested. Which “gcPBM binding intensity (ln)” value did it give?
Its value is 10.1.

With “TAATTTTTTTAAGAGAGTACATGACTCAACAGTTTA [XGTACX_site3103]” as the sequence, how does the “gcPBM binding intensity (ln)” value read?
Its value is 8.76.

For “ATAATATGAAAACACACACACACACTAATAAAAAAA [CACACA_site8617]”, which “gcPBM binding intensity (ln)” value is on record?
Its value is 10.2.

For “ATTTGGCAGAAACACACACACACACCCACCCACATA [CACACA_site589]”, which “gcPBM binding intensity (ln)” value is on record?
Its value is 10.4.
